Sampled rows, rich in hits. Any-hit rate of the full collection: about 2.4%.
D2 antagonist: D2 dopamine receptor (human) antagonism; P14416; HEK293 TREx D2 cells, calcium flux, dopamine EC80; inhibition, % at 10 µM; 340,000 tested, 2% active; AID 485344; in the data active = inhibition above about 30%; inactive = below that, where a call was filed
Target sequence (P14416 whole entry, looked up): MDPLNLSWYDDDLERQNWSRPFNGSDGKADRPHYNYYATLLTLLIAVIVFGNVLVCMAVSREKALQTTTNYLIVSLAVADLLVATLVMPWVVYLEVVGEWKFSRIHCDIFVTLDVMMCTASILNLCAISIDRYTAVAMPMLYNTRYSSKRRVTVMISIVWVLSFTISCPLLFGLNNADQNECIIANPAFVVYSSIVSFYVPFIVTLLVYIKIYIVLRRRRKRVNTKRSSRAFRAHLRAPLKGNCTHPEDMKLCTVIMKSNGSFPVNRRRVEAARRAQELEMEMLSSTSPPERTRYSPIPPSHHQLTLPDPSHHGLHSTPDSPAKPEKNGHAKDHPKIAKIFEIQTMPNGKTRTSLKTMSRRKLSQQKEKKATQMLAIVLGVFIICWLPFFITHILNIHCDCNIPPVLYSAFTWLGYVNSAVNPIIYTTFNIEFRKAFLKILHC
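Compounds are added to dye-loaded, induced HEK293 T-REx cells coupled to calcium release via D2; after a 3 min kinetic read an EC80 dopamine stimulus is given and fluorescence is recorded for 3 more min.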
D2 PAM-1: D2 dopamine receptor (human) potentiation; HEK293 T-REx D2, calcium flux, EC20 dopamine potentiation; 340,000 tested, 0.34% active; P14416; potentiation, % at 10 µM; AID 485347;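 active = potentiation over 3 SD above the plate norm, cut at about 30% in these data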
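Calcium flux readout, no-wash dye, 1 read/s. Inducible HEK293 Trex D2 line, overnight 30 C. Compound alone 180 s (agonist flags), then EC20 dopamine, another 180 s to score potentiation.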
D2 ag-1: D2 dopamine receptor (human) agonism | P14416 | HEK293 T-REx D2 cells, calcium flux agonist mode | activation, % at 2 µM | 340,000 tested, 0.53% active | AID 485358;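 active = activation over 3 SD above normal in the single-dose calcium agonist read, cut at about 30% in these data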
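In this primary screen, compounds producing a positive calcium signal within 180 s of addition to tetracycline-induced, force-coupled HEK293 Trex D2 cells are flagged; cells are dye-loaded with a no-wash calcium kit beforehand.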
D2 ag-2: activates the human D2 dopamine receptor. AID 624465. DiscoveRx PathHunter D2 beta-arrestin, luminescence, 90 min; 100% = 57 uM dopamine signal. P14416. activation, % (concentration not given with the values). 360,000 tested, 0.084% active; in the data active = activation above about 40%; inconclusive = between about 15% and that limit
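Agonist mode: compounds alone added to overnight-plated D2 PathHunter cells for 90 min at 37 C, with 57 uM final dopamine (EC100) defining full response. Beta-arrestin recruitment detected by chemiluminescent reagent, read after 1 h at ambient temperature.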
D2 PAM-2: human D2 receptor positive allosteric modulation; 360,000 tested, 0.23% active; DiscoveRx D2 beta-arrestin cells, luminescence, 90 min; 100% = 57 uM dopamine signal; potentiation, % (test concentration not listed); in the data active = potentiation above about 50%; inconclusive = mostly about 30% to 49%
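D2 cells co-treated with compound plus 50 nM dopamine (EC20) for 90 min at 37 deg C to detect potentiation. Beta-arrestin recruitment was read as enzyme-fragment luminescence after 1 h at ambient temperature. Full response was set by 57 uM dopamine.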
Numbers stand for hits; 0 = inactive; ? = inconclusive; - = not tested or not shown.

SMILES	D2 antagonist	D2 PAM-1	D2 ag-1	D2 ag-2	D2 PAM-2
CCN(CC(=O)Nc1c(F)cccc1F)C(=O)c1ccc(N2CCCC2)c([N+](=O)[O-])c1	31	0	0	0	0
COc1ccc(SCCC(=O)NCc2ccncc2)cc1	32.1	0	0	0	0
O=C(CSc1ncccc1C(=O)Oc1ccccc1Cl)Nc1ccccc1Cl	-	0	0	-	-
O=C(NC(=S)Nc1ccc2oc(=O)ccc2c1)c1cccc(Cl)c1	30	0	0	0	0
Cn1nnc2cc(C(=O)N3CCCCCC3)ccc21	0	0	0	0	0
CCOC(=O)CC1C(=O)NCCN1C(=O)c1ccc(C)cc1 (stereo not given)	0	0	0	0	0
O=C(O)c1ccnc(Cl)c1	32	0	0	0	0
c1ccc(-c2cc3nc(NCC4CC4)nc(NCC4CCCCC4)c3s2)cc1	-	-	-	40.9	0
Cc1oc2ccc(O)c(CN3CCCC3)c2c1C(=O)Nc1ccc(C(C)C)cc1	-	0	0	-	-
COc1ccc(OCc2ccc(-c3nc(C#N)c(NC(C)c4ccccc4)o3)o2)cc1 (stereo not given)	-	0	0	-	-
O=C1c2ccccc2-c2onc3ccc(NCc4ccco4)c1c23	0	0	0	?	112
CN(C)c1ccc(CNn2cnnc2SCc2ccc(F)cc2)cc1	0	38	0	0	0
CCOc1cccc(C(=O)Nc2ccc(-c3nc4ncccc4o3)cc2C)c1	-	0	0	-	-
COc1ccc(S(=O)(=O)N2CCCCCC2)cc1C(=O)N(C)Cc1c(F)cccc1Cl	0	0	0	0	0
Cc1cc(OCC(O)CN2CCc3ccccc3C2)cc(C(C)C)c1 (stereo not given)	0	0	0	?	0
Cc1ccc(NC(=O)/C=C/c2cccc(C(F)(F)F)c2)cc1	68.5	0	0	0	0
CC(C)(C)c1cc(C(F)(F)F)nc(SCCCNC(=O)c2ccco2)n1	35.6	0	0	0	0
CN(C)c1nc2n(c(=O)n1)CCS2	0	0	0	0	0
Cc1ccc(-c2nnc(N(C)C(=O)c3cccnc3)s2)cc1	0	37.6	0	0	0
CC(NC(=O)c1ccccc1Cl)C(=O)Nc1ccc2c(c1)OCO2 (stereo not given)	73	0	0	0	0
CC1CC(C)CN(C(=O)/C=C/c2ccc(S(=O)(=O)N3CCOCC3)cc2)C1 (stereo not given)	30	0	0	0	0
Cc1cccc(S(=O)(=O)Nc2ccc(-c3cn4ccccc4n3)cc2)c1	0	0	0	0	0
COC(=O)c1c(-c2cccs2)csc1NC(=O)CN1CCOCC1	0	33.0	0	0	0
OC1CCN(C(=S)NCCc2ccccc2)CC1	0	0	0	0	0
Oc1ccc2ccccc2c1C=Nc1ccccc1-c1nc2ccccc2[nH]1	41	0	0	0	53
SMILES	D2 antagonist	D2 PAM-1	D2 ag-1	D2 ag-2	D2 PAM-2
COc1cccc(NC(=O)c2oc3ccccc3c2NC(=O)c2ccccc2C)c1	-	0	0	-	-
CC(C)c1ccc(NC(=O)[C@H]2O[C@@H]3OC(C)(C)O[C@@H]3[C@H]3OC(C)(C)O[C@H]32)cc1	-	0	0	-	-
CCOC(=O)N1CCC(Nc2c(Nc3ccc(C)c(C)c3)c(=O)c2=O)CC1	57	0	0	0	0
CC1CN(CC(=O)Nc2ccc(Br)cn2)CC(C)O1 (stereo not given)	0	0	0	0	0
O=C(Nc1ccccc1C(F)(F)F)N1CCOc2ccc(Cl)cc21	-	0	0	-	-
O=C(Nc1ccccc1F)c1nc(S(=O)(=O)Cc2ccccc2F)ncc1Cl	-	0	0	-	-
O=C1/C(=C/c2ccc(Cl)cc2)SC(=S)N1CCC(=O)N1CCCCC1CCO (stereo not given)	31	0	0	0	0

Screening data deposited in PubChem by National Center for Advancing Translational Sciences (NCATS).
